Results filed as inconclusive are left out. Values without a mark were called inactive. Activity calls are given as the source filed them. Calls follow the shape of the dose curve; as a rule, active = well fitted activation curve with a large enough effect; inconclusive = small, poorly fitted or top-dose-only effect; inactive = no such curve, though single readings can be large or run the other way.
assay: qHTS Assay for Rab9 Promoter Activators: Hit Validation Using Renilla Luciferase Read-Out for Rab9; settings: Huh7 Rab9 promoter Renilla luciferase reporter, 24 h; series mostly up to 76.9 µM; activation, negative = inhibition: at the top concentration; as to activation, negative = inhibition: % of control where 0% means no effect
How it was run: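 Huh7 cells stably carrying promoter-luciferase reporter, exposed to compound for 24 h at 37 deg C. Luminescence read 10 min after adding luciferase detection reagent at room temperature.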
Potency is read from the fitted curve at half-maximal effect.

Going from `CCOC(=O)c1csc(COc2ccc(OC)cc2)n1` to `COc1ccc(NC(=S)NNC(=O)c2cccs2)cc1`, the “activation, negative = inhibition” value falls from -3.06% to -63%.

Compared with `CC(=O)Nc1ccc(-c2csc(Nc3ncccn3)n2)cc1`, `CC1CCCN(C(=S)Nc2ccc(Nc3ccccc3)cc2)C1` (stereo not drawn) is lower in “activation, negative = inhibition” value: 2.38% for the first, -6.42% for the second.

First: CC(C)C1(CCNC(=O)c2cccs2)CCOC(C)(C)C1 (stereo not drawn)
Second: CCCCn1c(CCNC(=O)c2cccs2)nc2ccccc21
The “activation, negative = inhibition” value of the first is higher: 6.93% for the first, -4.02% for the second.

Going from `COc1ccc(/C=C\c2onc(C)c2S(=O)(=O)N2CCC(C(=O)NCCC(C)C)CC2)cc1` to `CCCNC(=O)C1CCN(S(=O)(=O)c2ccc3[nH]c(=O)ccc3c2)CC1`, the “activation, negative = inhibition” value rises from -44.7% to -0.496%.

Going from `O=C(Nc1nc2ccc(F)cc2s1)c1ccc(N2CCCC2=O)cc1` to `COc1ccc(-c2noc(N3CCCC(C(=O)Nc4ccccc4F)C3)n2)cc1` (stereo not drawn), the “activation, negative = inhibition” value rises from -9.51% to -4.51%.

Going from `NC(=O)COC(=O)c1ccc2noc(-c3ccccc3)c2c1` to `O=C(COC(=O)c1ccc(-c2nnc(-c3ccccc3)o2)cc1)c1ccccc1`, the “activation, negative = inhibition” value falls from -0.713% to -3.43%.

Compared with `O=C(C1COc2ccccc2O1)N1CCN(S(=O)(=O)c2ccccc2)CC1` (stereo not drawn), `COCCNC(=O)Cn1nc(-c2ccccc2)c2ccccc2c1=O` is higher in “activation, negative = inhibition” value: -3.31% for the first, -3.11% for the second.

First: Cc1cccc(C)c1NC(=O)Nc1cccs1
Second: Cc1ccc(NC(=O)c2c(O)c3ccccc3n(C)c2=O)nc1
The “activation, negative = inhibition” value of the first is lower: 2.79% for the first, 9% for the second.

Going from `Cc1ccc(S(=O)(=O)/N=C2\C=C(Nc3cccc(C(=O)O)c3)C(=O)c3ccccc32)cc1` to `Cc1ccc(C(=O)c2cn[nH]c2-c2ccccc2O)cc1`, the “activation, negative = inhibition” value rises from -96.1% to -8.56%.

First: Cc1nn(CCCC(=O)NCc2ccc(F)cc2)c(C)c1[N+](=O)[O-]
Second: O=C(CCNC(=O)c1ccc(Br)o1)NCc1ccc(Cl)cc1
The “activation, negative = inhibition” value of the first is lower: -6.9% for the first, -1.43% for the second.

Compared with `COc1ccc(-n2cc(-c3ccc(Cl)cc3)[nH]c2=S)cc1`, `CCCCn1c(Nc2ccc(OC)cc2)nc2ccccc21` is lower in “activation, negative = inhibition” value: -6.48% for the first, -15.8% for the second.

First: Cc1ccc(C#N)c(SCC(=O)Nc2nccs2)n1
Second: Brc1ccccc1-c1nnc(CSc2nnc3sc4ccccc4n23)o1
The “activation, negative = inhibition” value of the first is higher: 0.867% for the first, -17.1% for the second.

First: NC(=O)C1(NC(=O)[C@@H]2CC3(CC(c4cccc(NC(=O)[C@@H]5CCC(=O)N5)c4)=NO3)CN2C(=O)c2ccccc2)CC1 (stereo partly drawn)
Second: COc1ccc(C)cc1N(C(=O)CNC(=O)c1ccco1)C(C(=O)NC1CCCC1)c1cccnc1 (stereo not drawn)
The “activation, negative = inhibition” value of the first is lower: -2.9% for the first, 14.4% for the second.

Going from `COC(=O)c1cn(NC(=O)C2CCCCC2)c(=O)c2ccccc12` to `CCN(Cc1nc2cc(Cl)ccc2c(=O)[nH]1)C(=O)C1CC(=O)N(c2cccc3ccccc23)C1` (stereo not drawn), the “activation, negative = inhibition” value rises from 0.264% to 10.1%.

First: Cc1nc2sc(C(=O)OC(C)C)c(N)c2c(C)c1C
Second: CCCC(C)NC(=O)c1ccc(OCc2ccc(Cl)cc2)c(OC)c1 (stereo not drawn)
The “activation, negative = inhibition” value of the first is higher: 4.33% for the first, -18.8% for the second.

Compared with `COCCSc1ncnc2c1oc1nc3c(cc12)COC(C)(C)C3`, `CCOc1cc(C2C(C#N)=C(N)Oc3n[nH]c(C)c32)ccc1OCCN1CCOCC1` (stereo not drawn) is higher in “activation, negative = inhibition” value: -0.926% for the first, 4.94% for the second.

Compared with `Nc1c(N(CCO)C(=O)/C=C/c2ccco2)c(=O)[nH]c(=O)n1Cc1ccccc1`, `Cc1ccc(N(O)C(=O)NCCCCNC(=O)N(O)c2ccc(C)cc2)cc1` is lower in “activation, negative = inhibition” value: 5.1% for the first, 1.97% for the second.

For `CC1CCc2sc(C(=O)NNC(=S)NC3CC3)cc2C1` (stereo not drawn), the “activation, negative = inhibition” value was -53.2%.

For `COc1ccc([N+](=O)[O-])cc1COc1ccc2c(-c3ccccc3)cc(=O)oc2c1`, the Potency was 3.28 µM (active).
For `N#C/C(=C\c1ccc[nH]1)C(=O)Nc1ccccc1Cl`, the Potency was 23.2 µM (active).
With `Nc1ccc(C(=O)Nc2ccccc2N)cc1` the Potency was 16.4 µM (active).

— PubChem BioAssay AID624116 (National Center for Advancing Translational Sciences (NCATS), 2012)
